From PubChem
DT40 TDP1 CPT: DT40-hTDP1 cell growth loss with CPT; Potency, µM (top dose mostly 46.2 µM), without a hit: at the top dose activity change, negative = growth inhibition, usual class: inhibitors; chicken DT40 Tdp1-/-;hTDP1 cells + 20 nM CPT, ATP luminescence, 48 h; hit rate 12% among 420,000; further: on the % scale 0 is the no-effect control and ±100 the full control effect; nearly all actives have a fitted effect of over 55% in size
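Chicken DT40 Tdp1-/- cells stably complemented with human TDP1 were seeded at 400 cells/well in medium containing 20 nM camptothecin, exposed to pin-transferred compounds, and grown at 37 °C for at least 48 hr. Viability was read as ATP luminescence.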
ClpP mod: qHTS Assay for Activators of ClpP; purified B. subtilis ClpP, FRET peptide cleavage, 20 min; AID 651965, 2013; ATP-dependent Clp protease proteolytic subunit (Bacillus subtilis (strain 168)), P80244; Potency, µM (top dose mostly 57.5 µM), for the others: at the highest dose activity change, negative = active; hit rate 1.9% among 340,000; active means well fitted falling curve with a large enough effect; inconclusive means small, poorly fitted or top-dose-only effect; inactive means no such curve, though single readings can be large or run the other way; further: the source files actives as falling curves though it sought activators and does not explain the sign; nearly all actives have a fitted effect of over 65% in size
Target sequence (P80244 whole entry, looked up): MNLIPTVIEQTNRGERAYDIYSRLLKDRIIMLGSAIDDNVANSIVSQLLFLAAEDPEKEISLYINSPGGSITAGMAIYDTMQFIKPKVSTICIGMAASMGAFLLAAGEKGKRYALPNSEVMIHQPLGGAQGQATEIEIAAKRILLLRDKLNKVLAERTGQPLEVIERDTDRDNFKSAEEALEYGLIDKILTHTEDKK
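ClpP 10 microg/mL final, pH 8 Tris/KCl buffer with BSA, glycerol, Tween-20; compound pinned in; FRET-FV substrate; RT 20 min; Ex320/Em430; ΔFRET vs ADEP 5.8 microM, DMSO, no enzyme.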
TDP1 cell noCPT: qHTS for Inhibitors of human tyrosyl-DNA phosphodiesterase 1 (TDP1): qHTS in cells in absence of CPT; hit rate 15% among 420,000; Potency, µM (top dose mostly 46.2 µM), inactives show at the highest dose activity change, negative = growth inhibition, usual class: inhibitors; DT40 Tdp1-/- hTDP1 cells, no CPT, ATP luminescence, 48 h; further: on the % scale 0 is the no-effect control and ±100 the full control effect; nearly all actives have a fitted effect of over 55% in size
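Stably hTDP1-transfected Tdp1-null chicken DT40 cells were treated with library compounds minus camptothecin and grown for at least 48 hr at 37 °C, after which cellular ATP was quantified by luminescence.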
TDP1 inh: blocks human tyrosyl-DNA phosphodiesterase 1; AID 485290; recombinant TDP1, AlphaScreen DNA substrate cleavage; Q9NUW8; hit rate 0.28% among 350,000; Potency, µM (series often up to 130 µM), without a hit: at the top dose activity change, negative = inhibition, most hits filed as inhibitors; further: on the % scale 0 is the no-effect control and ±100 the full control effect; nearly all actives have a fitted effect of over 40% in size
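Tdp1 1 nM final; 15 min RT w/ cpd; substrate 15 nM, 5 min; beads 10 ug/ml, 10 min; AlphaScreen read. Neg ctrl: no enzyme.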
An asterisk follows results filed as active; ? = inconclusive; · = no result given; [ ] = dose if it differs, or a comment. Sampled rows, rich in hits. Any-hit rate of the full collection: about 17%. Unless noted, the call rests on the fitted dose curve; in most records, active means well fitted curve in the direction sought with a large enough effect; inconclusive means small, poorly fitted or top-dose-only effect, or another doubt; inactive means no such curve, though single readings can be large; an effect the other way counts as inactive or inconclusive. Potency means the concentration at half of the fitted maximal effect.

SMILES	DT40 TDP1 CPT	ClpP mod	TDP1 cell noCPT	TDP1 inh
CN(C)c1ccc(C(=O)N2CCNC(=O)C2CC(=O)Nc2ccc(F)cc2)cc1 (stereo not drawn)	?	-0.8%	6.2%	0.3%
O=C(CCc1nnc2ccc(NCc3ccco3)nn12)Nc1ccccc1F	-22.6%	-0.5%	-27.9%	1.2%
N#Cc1cccc(NS(=O)(=O)c2ccc3c(c2)CCC(=O)N3)c1	·	·	·	1.5%
COc1ccc(-c2csc(C(NC(C)=O)c3cccc(F)c3)n2)cc1 (stereo not drawn)	?	-2.7%	16.4µM*	·
Cc1ccc(C)c(NC(=O)Cc2nc(CCl)cs2)c1	25.9µM*	-1.1%	20.6µM*	8.1%
COCCn1c(SCC(=O)Nc2ccc3c(c2)OCCO3)nc2c(c1=O)SC(C)C2 (stereo not drawn)	14.6µM*	-4.7%	?	5.2%
CCCc1c(NC(=O)Nc2ccc(Cl)cc2Cl)cnn1-c1ccccc1	-16.0%	·	-19.3%	0.0%
COc1ccc(NC(=O)CNC(c2ccccc2)c2ccccc2)cc1	?	-0.8%	25.9µM*	·
Cc1ccccc1NC1=C(C(=O)c2ccccc2)N(C)S(=O)(=O)c2ccccc21	-29.3%	1.7%	?	5.9%
O=C(Nc1ccccc1C(=O)O)c1ccc(Br)o1	-0.7%	0.7%	-2.6%	1.9%
CCCc1nc2ccccc2c(C(=O)OCC(=O)Nc2c(C)n(C)n(-c3ccccc3)c2=O)c1CC	?	-1.1%	16.4µM*	5.3%
Cc1ccc2nc(N3C(=O)CNC3=S)sc2c1	14.6µM*	·	?	8.6%
CC1=Nc2cc(C(=O)NCCCOC(C)C)ccc2Sc2ccc(C)cc21	5.17µM*	·	4.61µM*	7.4%
COc1cc(CNc2ccc(S(N)(=O)=O)cc2)ccc1OCC(=O)NC1CCCCC1	-0.7%	·	-20.3%	0.0%
O=c1[nH]/c(=C\c2ccc([N+](=O)[O-])cc2)c(=O)[nH]/c1=C\c1ccc([N+](=O)[O-])cc1	?	2.1%	-29.6%	·
Cc1cc(NC(=O)c2ccccc2F)nc2c1c(=O)oc1ccccc12	?	·	?	-2.6%
CC(C)(C)NC(=O)C[C@H]1C[C@H](C(=O)N2CCOCC2)[C@@]2(C)c3[nH]c4cc(-c5ccco5)ccc4c3CCN2C1=O	?	4.4%	?	1.2%[56.1 µM]
Cc1ccc(NC(=O)Cn2c(=O)ccc3cc(S(=O)(=O)N4CCCC4)ccc32)cc1C	-10.2%	0.1%	-1.7%	4.4%
Cc1c(C(=O)NCC2COCCO2)cnn1-c1nccc(-c2cccs2)n1 (stereo not drawn)	-22.3%	·	-25.8%	·
CN1CCN(c2ncc3nc(-c4cccs4)c(=O)n(-c4ccccc4)c3n2)CC1	1.0%	·	10.6%	·
CN(C)c1ccc(-c2ccc3ccccc3n2)cc1	-17.2%	3.5%	-24.0%	·
Cc1ccccc1NC(=S)NCc1cccs1	-6.4%	-0.8%	?	2.3%
O=[N+]([O-])c1ccc(C(O)C(CO)NC(=S)Nc2ccccc2)cc1 (stereo not drawn)	16.4µM*	-6.6%	?	1.2%
CSc1ccc(CNC(=O)C(C)n2nc(C)c3c(C)n(-c4ccccc4)nc3c2=O)cc1 (stereo not drawn)	?	-0.1%	-10.2%	4.8%
COc1ccccc1NC(=O)c1ccc(NC(=O)CSc2nc(N)cc(=O)[nH]2)cc1	-1.1%	1.9%	19.5%	-3.1%
SMILES	DT40 TDP1 CPT	ClpP mod	TDP1 cell noCPT	TDP1 inh
CCCCC12CN3CC(C)(CN(C1)C3c1c(C)[nH]c(=O)[nH]c1=O)C2=O (stereo not drawn)	-0.4%	1.8%	0.7%	-4.7%
CC(=O)Nc1ccc(/C=C2\C=C(C(O)c3ccc(NC(C)=O)cc3)c3ccccc32)cc1 (stereo not drawn)	20µM*	-0.1%	10µM*	·
Cc1ccc(C)c(OCCC(=O)OCC(=O)Nc2ccc(Cl)cn2)c1	-4.8%	·	-9.5%	0.1%
COc1cc(CN2CCN(CCc3ccccc3)C(CCO)C2)cc(OC)c1 (stereo not drawn)	-0.2%	31.6µM*	-23.3%	2.4%
CCCNC(=O)C1(C)CCN(Cc2cc3ccccc3o2)C1 (stereo not drawn)	?	-0.3%	?	·
CC[C@@H](C)[C@H]1O[C@]2(CC[C@@H]1C)C[C@@H]1C[C@H](C/C=C(/C)[C@H](O[C@@H]3C[C@H](OC)[C@H](O[C@@H]4C[C@H](OC)[C@@H](O)[C@H](C)O4)[C@H](C)O3)[C@@H](C)/C=C\C=C3CO[C@@H]4[C@H](O)C(C)=C[C@@H](C(=O)O1)[C@]34O)O2 (tested in a mixture with another compound)	11.9µM*	·	?	-13.6%[56.1 µM]
CCOC(=O)C1CCCN(C(=O)c2cnn3c(C(F)(F)F)cc(-c4ccccc4)nc23)C1 (stereo not drawn)	18.4µM*	-1.0%	23.1µM*	-4.5%
C=CCCCC	·	·	·	11.6%
O=C(/C=C/c1cccc([N+](=O)[O-])c1)OCC(=O)N1CCCCC1	11.7%	0.5%	5.3%	·
CN(C)c1ccc(/C=C(\C#N)c2ccccc2)cc1	2.59µM*	1.6%	2.59µM*	2.9%
Cc1nc2cnc(N(C)C)nc2n(-c2ccccc2)c1=O	-8.9%	·	-7.9%	·
Cc1ccccc1S(=O)(=O)N1C[C@H]2CON(C)[C@H]2C[C@H]1c1cccc(Oc2ccccc2)c1	?	1.7%	18.4µM*	·
Cc1ccc(-n2nc3c(N4CCC(C(=O)NCc5ccc(C)o5)CC4)nnc(C)c3c2C)cc1	23.1µM*	-28.3%	?	-14.2%
O=S(=O)(c1ccccc1)N1CCC2(CCN(Cc3ccccc3)CC2)CC1	12.6%	·	-8.6%	·
COc1ccc(O[C@H]2C=C[C@@H](c3ccccc3)O[C@H]2COC(=O)CC/C(C)=N\O[C@@H](C)CN2CCCCc3nc(C)c(C)cc32)cc1	·	·	·	1.6%[21 µM]
COc1cccc(/C=N/Nc2nnc(C)n2N)c1OCc1ccccc1Cl	?	-1.8%	23.1µM*	5.5%
CCOC(=O)c1ccc(OCC2c3cc(OC)c(OC)cc3CCN2C(=O)Cc2ccc(F)cc2)cc1 (stereo not drawn)	23.1µM*	-5.6%	18.4µM*	10.4%
Cc1nc(C(C)NC2CCN(c3cccc(NC(=O)c4ccncc4)c3)CC2)cs1 (stereo not drawn)	?	·	-21.4%	·
O=C(C1COc2ccccc2O1)N1CCOCC1 (stereo not drawn)	-10.4%	15.8µM*	-7.5%	-3.1%
COc1ccc(-c2onc3ccc(C(=O)/C=C/N(C)C)cc23)cc1	13µM*	·	20.6µM*	·
COc1cccc(NC(=O)Nc2ccc3nc(N4CCN(C)CC4)cc(C)c3c2)c1	?	3.8%	14.6µM*	-0.9%
COc1cc(NC(=O)CCN2CCN(C/C=C/c3ccccc3)CC2)cc(OC)c1	?	1.6%	20.6µM*	5.0%
COC(=O)C[C@H]1C[C@H]2c3cc(NC(=O)C4CCOCC4)ccc3O[C@H]2[C@@H](CO)O1	-1.6%	0.6%	2.2%	·
COc1ccc(N2CCN(CCCNC(=O)c3cc(Nc4ccccc4OC)nc4ccccc34)CC2)cc1	23.1µM*	-17.9%	?	9.5%
CC(NC(=O)c1ccc2c(c1)OCO2)C(c1cccs1)N1CCN(c2ccccc2)CC1 (stereo not drawn)	?	·	18.4µM*	3.1%
COc1ccc(CCNC(=O)c2ccc(COc3ccccc3OC)o2)cc1	-19.1%	2.0%	11.6µM*	·
O=C(N/C=N/OCc1ccc(Cl)cc1Cl)NOCc1c(Cl)cccc1Cl	20.6µM*	-3.0%	23.1µM*	-5.1%
Cc1ccc2[nH]cc(C(c3ccccc3)c3ccc(Cl)s3)c2c1 (stereo not drawn)	?	-5.7%	14.6µM*	9.0%
COc1ccc(-c2noc(CSc3nc(N)cc(=O)[nH]3)n2)cc1	16.4µM*	-1.6%	18.4µM*	3.1%
